Reference: PubChem BioAssay AID720706 (Broad Institute, 2013)
Among all 350,000 compounds or so, about 5,500 (1.6%) were called active.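 How the source made its calls: active means significant combined selectivity score with lowered wild-type GFP, culture density cut under 30%, mutant RFP and density less affected; inactive means any of these conditions unmet.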 What follows is part of a selection rich in actives, with near analogues and random picks from the rest.

Assay: reduced GFP signal of wild-type E. coli, primary screen, bacterial rRNA inhibitor project, GFP/RFP fluorescence, OD600, single point (AID 720706)
Settings: E. coli WT GFP vs humanized-ribosome RFP mutants, 24 h; GFP signal change (wild-type ribosome): stronger effect = lower value, DMSO median 0, no signal -100; OD600 change: measured here: OD600 growth, DMSO median 0, no signal -100; RFP signal change: measured here: RFP humanized mutant strains, DMSO median 0, no signal -100, concentration not given here

Structure (SMILES)	GFP signal change (wild-type ribosome)	OD600 change [%]	RFP signal change [%]
O=C(Nc1cccc(F)c1)N1CC(=O)N2[C@H](CO)[C@H](c3ccc(C#CC4CC4)cc3)[C@@H]2C1	4.76% (inactive)	3	11.4
CC[C@H]1CC=CC[C@@H](C)Oc2ccccc2C(=O)N(C)[C@H](Cc2ccccc2)C(=O)N1 (mixture of isomers)	-6.4% (inactive)	-38	-3.29
CC(=O)N1N=C(c2ccccc2)OC1c1cccnc1 (stereo unspecified)	9.41% (inactive)	-5.18	-3.3
O=C(NCc1ccc2c(c1)OCO2)c1c(-c2ccsc2)sc2ccccc12	-2.63% (inactive)	5.46	-0.565
CC1CCCN(c2ccc(C(=O)NCCc3ccccc3)cn2)C1 (stereo unspecified)	-19.9% (active)	-8.59	0.765
C[C@@H]1CN([C@H](C)CO)C(=O)c2cccc(NC(=O)CCCCCC(=O)Nc3ccccc3N)c2O[C@H]1CN(C)CC1CCCCC1	-16.1% (inactive)	-30.3	-6.11
COc1ccccc1NC(=O)N1CC(=O)N2[C@@H](CO)[C@H](c3ccc(C#CC4CC4)cc3)[C@@H]2C1	-2.35% (inactive)	-11.8	0.376
O=C(NC1CCCC1)[C@@H]1[C@@H](CO)[C@@H]2Cn3c(ccc(-c4ccc(F)cc4)c3=O)[C@H]1N2Cc1cocn1	-0.879% (inactive)	4.54	-1.31
CC(=O)Nc1ccc(C=CC(=O)c2ccc([N+](=O)[O-])cc2)cc1	5.97% (inactive)	7.9	-0.138
O=C(Nc1ccccc1)N1C[C@H]2[C@@H](c3ccccc31)[C@H](CO)N2Cc1ccc(F)cc1	-4.61% (inactive)	-3.58	0.773
CCOC(=O)C(=Cc1ccccc1)C(=O)c1ccccc1	-45.9% (active)	-44.3	-8.34
CC(C)NC(=O)N(C)C[C@H]1OCCCC[C@H](C)Oc2ccc(NC(=O)CCCN(C)C)cc2C(=O)N([C@@H](C)CO)C[C@H]1C	3.73% (inactive)	6.52	-0.182
